Experimental data published in PubChem BioAssay (EPA / NIEHS).
Records with an inconclusive call do not appear. Active and inactive are the calls of the source. Rule for the calls: active = hit-call score of the fitted dose curve at least 0.9, where 1 is the maximum; inconclusive = response in the unintended direction; inactive = score below 0.9.

Molecular target: D(1A) dopamine receptor (Homo sapiens) (UniProt P21728)
Assay: NVS_GPCR_hDRD1: NovaScreen (NVS) G Protein-Coupled Receptor Assay for human Dopamine Receptor D1 (DRD1) (AID 2283269)
How it was run: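 HEK293-derived receptor preparation; radioligand competitive displacement; 1 h; filtration + scintillation counting. DMSO = negative control/baseline. Primary: 25 uM, duplicate; secondary: concentration–response for actives.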

Chain of D(1A) dopamine receptor (Homo sapiens) (P21728 whole entry, looked up): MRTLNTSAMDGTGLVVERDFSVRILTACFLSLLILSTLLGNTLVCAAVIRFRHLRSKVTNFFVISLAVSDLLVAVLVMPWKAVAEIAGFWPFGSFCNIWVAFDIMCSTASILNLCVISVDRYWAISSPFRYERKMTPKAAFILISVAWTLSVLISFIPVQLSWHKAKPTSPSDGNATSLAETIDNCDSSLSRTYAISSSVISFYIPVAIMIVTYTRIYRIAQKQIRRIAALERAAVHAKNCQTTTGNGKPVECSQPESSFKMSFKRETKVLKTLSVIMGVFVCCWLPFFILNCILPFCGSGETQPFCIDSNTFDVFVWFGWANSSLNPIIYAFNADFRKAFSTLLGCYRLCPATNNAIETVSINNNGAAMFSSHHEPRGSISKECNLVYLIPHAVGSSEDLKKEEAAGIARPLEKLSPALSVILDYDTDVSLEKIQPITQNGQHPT

| Structure (SMILES) | AC50 | outcome |
| --- | --- | --- |
| Nc1nc(N)c2nc(CNc3ccc(C(=O)N[C@@H](CCC(=O)O)C(=O)O)cc3)cnc2n1 | 38.9 µM (active) |  |
| CC1(C)CC(N=C=O)CC(C)(CN=C=O)C1 (stereo not given) |  | inactive |
| COc1cc(S(=O)(=O)O)c(C)cc1N=Nc1c(O)ccc2cc(S(=O)(=O)O)ccc12 | 35.3 µM (active) |  |
| O=C(N[C@@H](Cc1ccccc1)[C@@H](O)C(=O)N1C[C@@H](O)[C@@H](O)C1)c1cc2cc(Cl)ccc2[nH]1 |  | inactive |
| NC(=O)Cn1c(=O)cc(CCN2CCN(c3nccc4sccc34)CC2)c2ccc(F)cc21 | 0.00708 µM (active) |  |
| Oc1ccc2c(c1)OC[C@@H](N1CCC(O)(c3ccc(F)cc3)CC1)[C@H]2O |  | inactive |
| CCCCC(CC)COC(=O)CC(C(=O)OCC(CC)CCCC)S(=O)(=O)O (stereo not given) | 7.29 µM (active) |  |
| CN1CCN(Cc2cc(-c3ccc4[nH]c(=O)oc4c3)co2)[C@@H](c2ccc(F)cc2)C1 | 5.7 µM (active) |  |
| COc1ccc(S(=O)(=O)N2C(=O)[C@@](c3ccccc3OC)(N3C[C@H](O)C[C@H]3C(=O)N(C)C)c3cc(Cl)ccc32)c(OC)c1 |  | inactive |
| CC1=C(/C=C/C(C)=C/C=C/C(C)=C/CO)C(C)(C)CCC1 |  | inactive |

Molecular target: Muscarinic acetylcholine receptor M1 (Homo sapiens) (UniProt P11229)
Assay: NVS_GPCR_hM1: NovaScreen (NVS) G Protein-Coupled Receptor Assay for human Muscarinic, M1 Receptor (AID 2283270)
Description: (§1) NVS_GPCR_hM1 is a biochemical, single-readout assay that uses extracted gene-proteins from CHO in a cell-free assay. Measurements were taken 1 hour after chemical dosing in a 96-well plate.NVS_GPCR_hM1 is one of one assay component(s) measured or calculated from the NVS_GPCR_hM1 assay. It is designed to make measurements of radioligand binding, a form of binding reporter, as detected with scintillation counting signals by Filter-based radiodetection technology.Data from the assay component NVS_GPCR_hM1 was analyzed into 1 assay endpoint. This assay endpoint, NVS_GPCR_hM1, was analyzed in the positive analysis fitting direction relative to DMSO as the negative control and baseline of activity. Using a type of binding reporter, loss-of-signal activity can be used to understand changes in the binding as they relate to the gene CHRM1. Furthermore, this assay endpoint can be referred to as a primary readout, because the performed assay has only produced 1 assay endpoint. To generalize the intended target to other relatable targets, this assay endpoint is annotated to the gpcr intended target family, where the subfamily is rhodopsin-like receptor.
Binding assays used specific radioligands (tritiated, iodinated) with non-radioactive competitive displacement ligands in agonist or antagonist protocols (as indicated) and various reference compounds and inhibitors to titrate specific binding to receptors and transporters. Most enzyme assays (CYPs, kinases, phosphatases, proteases, HDACs) used recombinant protein and specific substrates (fluorescence mostly, some colorimetric and radioactive) and inhibitors, followed by a biochemical separation of substrate and product. All assays for the biochemical HTS were initially run in duplicate at a single concentration (10 uM for CYP450 assays and 25 uM for all others). […] Each assay was run with positive and negative controls, and concurrent controls on every plate. […]

Chain of Muscarinic acetylcholine receptor M1 (Homo sapiens) (P11229 whole entry, looked up): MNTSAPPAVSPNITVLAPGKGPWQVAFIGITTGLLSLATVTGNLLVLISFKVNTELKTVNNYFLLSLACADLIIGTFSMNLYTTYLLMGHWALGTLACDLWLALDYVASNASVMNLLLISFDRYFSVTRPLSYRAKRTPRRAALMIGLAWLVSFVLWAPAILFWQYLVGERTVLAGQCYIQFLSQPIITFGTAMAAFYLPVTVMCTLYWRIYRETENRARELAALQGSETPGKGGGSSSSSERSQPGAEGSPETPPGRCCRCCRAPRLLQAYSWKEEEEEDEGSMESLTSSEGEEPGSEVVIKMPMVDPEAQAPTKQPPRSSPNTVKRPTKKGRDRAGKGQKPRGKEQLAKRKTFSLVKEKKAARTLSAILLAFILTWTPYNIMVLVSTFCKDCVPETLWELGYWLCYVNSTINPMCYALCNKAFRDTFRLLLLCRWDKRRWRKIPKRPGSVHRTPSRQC

| Structure (SMILES) | outcome | AC50 |
| --- | --- | --- |
| Oc1ccc2c(c1)OC[C@@H](N1CCC(O)(c3ccc(F)cc3)CC1)[C@H]2O | inactive |  |
| CCCCC(CC)COC(=O)CC(C(=O)OCC(CC)CCCC)S(=O)(=O)O (stereo not given) |  | 34.6 µM (active) |
| Cc1nc(-c2ccc3c(c2)CCN(CCC2CCC(NC(=O)/C=C/c4ccc(F)cc4)CC2)CC3)no1 (stereo not given) |  | 0.148 µM (active) |

Molecular target: Muscarinic acetylcholine receptor M3 (Homo sapiens) (UniProt P20309)
Assay: NVS_GPCR_hM3: NovaScreen (NVS) G Protein-Coupled Receptor Assay for human Muscarinic, M3 Receptor (AID 2283272)
How it was run: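 Radioligand displacement binding on human M3 receptor in CHO-derived membranes, 1 h incubation, filter-based scintillation counting. Primary screen in duplicate at 25 uM; actives followed up in concentration series; loss of signal versus DMSO.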

Chain of Muscarinic acetylcholine receptor M3 (Homo sapiens) (P20309 whole entry, looked up): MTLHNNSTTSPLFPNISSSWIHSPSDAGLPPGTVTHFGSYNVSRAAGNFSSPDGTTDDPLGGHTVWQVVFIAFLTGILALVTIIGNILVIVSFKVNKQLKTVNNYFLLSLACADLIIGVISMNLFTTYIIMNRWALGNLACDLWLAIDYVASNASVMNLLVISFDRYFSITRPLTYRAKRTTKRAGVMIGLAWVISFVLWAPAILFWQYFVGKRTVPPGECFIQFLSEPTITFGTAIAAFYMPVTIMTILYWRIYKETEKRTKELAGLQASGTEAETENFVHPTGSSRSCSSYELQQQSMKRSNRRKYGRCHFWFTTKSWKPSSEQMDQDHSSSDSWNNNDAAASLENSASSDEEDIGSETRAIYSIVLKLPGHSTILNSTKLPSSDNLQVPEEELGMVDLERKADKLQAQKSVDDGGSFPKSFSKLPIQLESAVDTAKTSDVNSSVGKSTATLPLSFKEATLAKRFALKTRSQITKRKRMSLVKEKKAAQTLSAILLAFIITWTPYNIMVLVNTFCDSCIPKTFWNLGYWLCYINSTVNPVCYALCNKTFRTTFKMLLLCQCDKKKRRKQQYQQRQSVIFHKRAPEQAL

| Structure (SMILES) | AC50 | outcome |
| --- | --- | --- |
| C=CCOC(=O)c1ccccc1C(=O)OCC=C | 36.7 µM (active) |  |
| COc1cc(S(=O)(=O)O)c(C)cc1N=Nc1c(O)ccc2cc(S(=O)(=O)O)ccc12 |  | inactive |
| CCCCC(CC)COC(=O)CC(C(=O)OCC(CC)CCCC)S(=O)(=O)O (stereo not given) | 39.4 µM (active) |  |
| Cc1c(C(=O)O)c(O)cc2c1C(=O)c1c(O)c([C@@H]3O[C@H](CO)[C@@H](O)[C@H](O)[C@H]3O)c(O)c(O)c1C2=O |  | inactive |
| Cc1nc(-c2ccc3c(c2)CCN(CCC2CCC(NC(=O)/C=C/c4ccc(F)cc4)CC2)CC3)no1 (stereo not given) |  | inactive |

Molecular target: human Muscarinic, M4 Receptor, CHRM4 (gene 1132) (UniProt P08173)
Assay: NVS_GPCR_hM4: NovaScreen (NVS) G Protein-Coupled Receptor Assay for human Muscarinic, M4 Receptor (AID 2283274)
Description: as §1, with “NVS_GPCR_hM4” for “NVS_GPCR_hM1”, “plate.NVS_GPCR_hM4” for “plate.NVS_GPCR_hM1”, “NVS_GPCR_hM4,” for “NVS_GPCR_hM1,”, “CHRM4.” for “CHRM1.”
Binding assays used specific radioligands (tritiated, iodinated) with non-radioactive competitive displacement ligands in agonist or antagonist protocols (as indicated) and various reference compounds and inhibitors to titrate specific binding to receptors and transporters. Most enzyme assays (CYPs, kinases, phosphatases, proteases, HDACs) used recombinant protein and specific substrates (fluorescence mostly, some colorimetric and radioactive) and inhibitors, followed by a biochemical separation of substrate and product. All assays for the biochemical HTS were initially run in duplicate at a single concentration (10 uM for CYP450 assays and 25 uM for all others). […] Each assay was run with positive and negative controls, and concurrent controls on every plate. The follow-up (secondary) screen tested active chemical-pairs in concentration series, as well as a few additional assays not tested in the primary screen, some selected negative inactives, and several cases re-run in the concentration series for confirmatory purposes.

Chain of human Muscarinic, M4 Receptor, CHRM4 (gene 1132) (P08173 whole entry, looked up): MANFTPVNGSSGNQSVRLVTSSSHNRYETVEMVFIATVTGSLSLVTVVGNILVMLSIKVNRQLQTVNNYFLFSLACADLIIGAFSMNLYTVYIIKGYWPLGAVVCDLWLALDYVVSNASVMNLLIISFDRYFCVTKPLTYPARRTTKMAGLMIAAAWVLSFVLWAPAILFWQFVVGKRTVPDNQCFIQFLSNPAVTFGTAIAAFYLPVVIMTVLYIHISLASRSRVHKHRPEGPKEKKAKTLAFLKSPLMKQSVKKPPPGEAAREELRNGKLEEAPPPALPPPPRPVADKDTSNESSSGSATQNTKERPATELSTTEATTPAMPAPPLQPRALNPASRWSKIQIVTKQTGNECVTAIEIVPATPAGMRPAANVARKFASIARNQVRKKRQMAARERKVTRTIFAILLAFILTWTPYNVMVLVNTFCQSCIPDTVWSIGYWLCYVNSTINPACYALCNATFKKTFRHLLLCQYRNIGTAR

| Structure (SMILES) | AC50 | outcome |
| --- | --- | --- |
| CC1(C)CC(N=C=O)CC(C)(CN=C=O)C1 (stereo not given) | 2.94 µM (active) |  |
| COc1cc(S(=O)(=O)O)c(C)cc1N=Nc1c(O)ccc2cc(S(=O)(=O)O)ccc12 |  | inactive |
| O=C(N[C@@H](Cc1ccccc1)[C@@H](O)C(=O)N1C[C@@H](O)[C@@H](O)C1)c1cc2cc(Cl)ccc2[nH]1 |  | inactive |
| CNCc1cc(F)ccc1Oc1ccc(Cl)c(Cl)c1 | 25 µM (active) |  |
| C[C@]12C=CC(=O)C=C1CC[C@@H]1[C@@H]2C(=O)C[C@@]2(C)[C@H]1CC[C@]2(O)C(=O)CO | 25 µM (active) |  |
| CCCCC(CC)COC(=O)CC(C(=O)OCC(CC)CCCC)S(=O)(=O)O (stereo not given) | 37.6 µM (active) |  |
| Cc1c(C(=O)O)c(O)cc2c1C(=O)c1c(O)c([C@@H]3O[C@H](CO)[C@@H](O)[C@H](O)[C@H]3O)c(O)c(O)c1C2=O |  | inactive |
| Cc1nc(-c2ccc3c(c2)CCN(CCC2CCC(NC(=O)/C=C/c4ccc(F)cc4)CC2)CC3)no1 (stereo not given) | 0.123 µM (active) |  |
| CN1CCN(Cc2cc(-c3ccc4[nH]c(=O)oc4c3)co2)[C@@H](c2ccc(F)cc2)C1 | 26.7 µM (active) |  |

Molecular target: Muscarinic acetylcholine receptor M5 (Homo sapiens) (UniProt P08912)
Assay: NVS_GPCR_hM5: NovaScreen (NVS) G Protein-Coupled Receptor Assay for human Muscarinic, M5 Receptor (AID 2283275)
How it was run: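 Radioligand displacement on CHO-derived membrane preparations, 1 h, filter-based scintillation counting. Single-concentration duplicate screen at 25 uM; hits (e.g. 30% inhibition) retested in singleton concentration-response up to 50 uM. Loss of binding fitted versus DMSO.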

Chain of Muscarinic acetylcholine receptor M5 (Homo sapiens) (P08912 whole entry, looked up): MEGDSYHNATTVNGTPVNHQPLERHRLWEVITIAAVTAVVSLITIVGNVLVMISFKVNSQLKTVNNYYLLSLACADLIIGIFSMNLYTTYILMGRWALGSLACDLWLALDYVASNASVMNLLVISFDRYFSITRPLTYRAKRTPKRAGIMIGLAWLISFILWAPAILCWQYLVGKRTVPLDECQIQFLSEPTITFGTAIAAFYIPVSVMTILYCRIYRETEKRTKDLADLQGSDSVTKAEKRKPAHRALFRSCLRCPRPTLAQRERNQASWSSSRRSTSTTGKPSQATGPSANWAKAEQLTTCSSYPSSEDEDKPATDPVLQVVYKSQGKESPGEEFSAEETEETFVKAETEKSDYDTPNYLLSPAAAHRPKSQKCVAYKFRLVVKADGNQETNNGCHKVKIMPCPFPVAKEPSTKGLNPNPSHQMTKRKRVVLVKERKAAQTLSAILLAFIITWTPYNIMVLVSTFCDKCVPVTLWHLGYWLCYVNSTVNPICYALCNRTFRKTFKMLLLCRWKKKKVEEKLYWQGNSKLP

| Structure (SMILES) | AC50 | outcome |
| --- | --- | --- |
| COc1cc(S(=O)(=O)O)c(C)cc1N=Nc1c(O)ccc2cc(S(=O)(=O)O)ccc12 | 31.4 µM (active) |  |
| Oc1ccc2c(c1)OC[C@@H](N1CCC(O)(c3ccc(F)cc3)CC1)[C@H]2O | 16 µM (active) |  |
| CCCCC(CC)COC(=O)CC(C(=O)OCC(CC)CCCC)S(=O)(=O)O (stereo not given) | 18 µM (active) |  |
| Cc1nc(-c2ccc3c(c2)CCN(CCC2CCC(NC(=O)/C=C/c4ccc(F)cc4)CC2)CC3)no1 (stereo not given) |  | inactive |
| CN1CCN(Cc2cc(-c3ccc4[nH]c(=O)oc4c3)co2)[C@@H](c2ccc(F)cc2)C1 | 14.8 µM (active) |  |

Molecular target: Neuropeptide Y receptor type 2 (Homo sapiens) (UniProt P49146)
Assay: NVS_GPCR_hNPY2: NovaScreen (NVS) G Protein-Coupled Receptor Assay for human Neuropeptide Receptor Y2 (NPY2) (AID 2283277)
How it was run: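 Radioligand binding on membranes extracted from SK-N-MC cells, cell-free, read 1 h after dosing by filter-based scintillation counting. Loss of signal vs DMSO. Primary screen in duplicate at 25 uM; actives followed up in concentration-response up to 50 uM.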

Chain of Neuropeptide Y receptor type 2 (Homo sapiens) (P49146 whole entry, looked up): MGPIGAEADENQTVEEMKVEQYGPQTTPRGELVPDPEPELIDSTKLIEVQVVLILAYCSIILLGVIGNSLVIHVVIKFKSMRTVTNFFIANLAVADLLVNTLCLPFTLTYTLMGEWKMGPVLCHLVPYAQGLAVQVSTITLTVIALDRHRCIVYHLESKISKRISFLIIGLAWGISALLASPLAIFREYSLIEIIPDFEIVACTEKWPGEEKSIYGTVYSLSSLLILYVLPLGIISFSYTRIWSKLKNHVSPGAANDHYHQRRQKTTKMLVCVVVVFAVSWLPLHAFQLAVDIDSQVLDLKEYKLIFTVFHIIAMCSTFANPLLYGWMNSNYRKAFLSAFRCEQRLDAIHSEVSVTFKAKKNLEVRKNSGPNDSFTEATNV

| Structure (SMILES) | outcome | AC50 |
| --- | --- | --- |
| CC(=O)OC/C=C(\C)CCC=C(C)C | inactive |  |
| Nc1nc(N)c2nc(CNc3ccc(C(=O)N[C@@H](CCC(=O)O)C(=O)O)cc3)cnc2n1 | inactive |  |
| CCCCCCOCCO | inactive |  |
| CCOC(=O)CCC(=O)OCC | inactive |  |
| CCCCCCCCCCCC(=O)OC |  | 6.92 µM (active) |
| Cc1ccc(Cl)cc1 | inactive |  |

Molecular target: human Neurokinin, NK2 Receptor, TACR2 (gene 6865) (UniProt P21452)
Assay: NVS_GPCR_hNK2: NovaScreen (NVS) G Protein-Coupled Receptor Assay for human Neurokinin, NK2 Receptor (AID 2283278);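 note: actives reduce bound radioligand signal relative to DMSO baseline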
How it was run: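 Filter-based scintillation counting measured radioligand bound to receptor extracted from CHO cells, 4 hours after compound addition. Chemicals screened first at 25 uM in duplicate, with actives retested in concentration series relative to DMSO.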

Chain of human Neurokinin, NK2 Receptor, TACR2 (gene 6865) (P21452 whole entry, looked up): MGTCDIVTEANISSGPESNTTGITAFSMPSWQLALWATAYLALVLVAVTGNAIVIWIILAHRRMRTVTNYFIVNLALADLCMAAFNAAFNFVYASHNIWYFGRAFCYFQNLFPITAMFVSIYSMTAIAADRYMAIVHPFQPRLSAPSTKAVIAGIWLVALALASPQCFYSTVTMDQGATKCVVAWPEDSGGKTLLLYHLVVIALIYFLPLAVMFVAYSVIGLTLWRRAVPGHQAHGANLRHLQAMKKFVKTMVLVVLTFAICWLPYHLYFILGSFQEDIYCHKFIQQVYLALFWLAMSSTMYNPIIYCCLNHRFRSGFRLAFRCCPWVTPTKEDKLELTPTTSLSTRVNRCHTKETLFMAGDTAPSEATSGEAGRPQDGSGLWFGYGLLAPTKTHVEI

| Structure (SMILES) | AC50 | outcome |
| --- | --- | --- |
| COc1cc(-c2nc(NC(=O)c3cc4cc(C)cc(C)c4n3CC(=O)O)sc2CCC2CCCCC2)c(OC)cc1Cl | 15.9 µM (active) |  |
| CCc1c(C(=O)NN2CCCCC2)nn(-c2ccc(Cl)cc2Cl)c1-c1ccc(Br)cc1 |  | inactive |
| CCOC(=O)CCC(=O)OCC |  | inactive |
| CCOc1ccc2c(c1)C(C)=CC(C)(C)N2 |  | inactive |
| O=C(N[C@@H](Cc1ccccc1)[C@@H](O)C(=O)N1C[C@@H](O)[C@@H](O)C1)c1cc2cc(Cl)ccc2[nH]1 | 22.6 µM (active) |  |
| CCCc1cc(=O)[nH]c(=S)[nH]1 |  | inactive |
| Oc1ccc2ccccc2c1N=Nc1ccccc1 |  | inactive |
| NC(=O)Cn1c(=O)cc(CCN2CCN(c3nccc4sccc34)CC2)c2ccc(F)cc21 | 33.7 µM (active) |  |
| CCCCC(CC)COC(=O)CC(C(=O)OCC(CC)CCCC)S(=O)(=O)O (stereo not given) | 35.7 µM (active) |  |
| CN1CCN(Cc2cc(-c3ccc4[nH]c(=O)oc4c3)co2)[C@@H](c2ccc(F)cc2)C1 | 35.4 µM (active) |  |
| COc1ccc(S(=O)(=O)N2C(=O)[C@@](c3ccccc3OC)(N3C[C@H](O)C[C@H]3C(=O)N(C)C)c3cc(Cl)ccc32)c(OC)c1 | 9.61 µM (active) |  |
| CC1=C(/C=C/C(C)=C/C=C/C(C)=C/CO)C(C)(C)CCC1 |  | inactive |
